According to doi:10.1101/2024.03.05.583629:

Biological target: pT7_6His-AlfaTag-HOXD13 (human, UniProt P35453 263-343)
Assay: PADIT-seq
Settings: dsDNA, one strand shown

pT7_6His-AlfaTag-HOXD13, sequence (P35453 263-343): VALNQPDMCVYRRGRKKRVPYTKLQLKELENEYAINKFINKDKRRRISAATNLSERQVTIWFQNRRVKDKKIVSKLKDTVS

Sequence	binding signal
CTCGAGGATATCAAGATCTGGCCTCGGCCCGCCACGCGGAACCTCTAGCTAGCCGACTCACTATAGGGATAATCGCCCTGAGCAAAGACC	-1.05 ± 0.125 log2FC
CTCGAGGATATCAAGATCTGGCCTCGGCCTGTTAAAAGGAACCTCTAGCTAGCCGACTCACTATAGGGATAATCGCCCTGAGCAAAGACC	2.25 ± 0.0806 log2FC
CTCGAGGATATCAAGATCTGGCCTCGGCGCGTTAAAAGGAACCTCTAGCTAGCCGACTCACTATAGGGATAATCGCCCTGAGCAAAGACC	1.22 ± 0.079 log2FC
CTCGAGGATATCAAGATCTGGCCTCGGCAGCTTAAAAGGAACCTCTAGCTAGCCGACTCACTATAGGGATAATCGCCCTGAGCAAAGACC	0.129 ± 0.0835 log2FC
CTCGAGGATATCAAGATCTGGCCTCGGCCTCATAAAAGGAACCTCTAGCTAGCCGACTCACTATAGGGATAATCGCCCTGAGCAAAGACC	3.06 ± 0.0788 log2FC
CTCGAGGATATCAAGATCTGGCCTCGGCTTTTTACTTGGAACCTCTAGCTAGCCGACTCACTATAGGGATAATCGCCCTGAGCAAAGACC	1.32 ± 0.0895 log2FC
CTCGAGGATATCAAGATCTGGCCTCGGCCTTTTATACGGAACCTCTAGCTAGCCGACTCACTATAGGGATAATCGCCCTGAGCAAAGACC	2.32 ± 0.0734 log2FC
CTCGAGGATATCAAGATCTGGCCTCGGCGCACTAAAAGGAACCTCTAGCTAGCCGACTCACTATAGGGATAATCGCCCTGAGCAAAGACC	0.431 ± 0.0748 log2FC
CTCGAGGATATCAAGATCTGGCCTCGGCTTTTTAACCGGAACCTCTAGCTAGCCGACTCACTATAGGGATAATCGCCCTGAGCAAAGACC	0.739 ± 0.095 log2FC
CTCGAGGATATCAAGATCTGGCCTCGGCCTTTTATGGGGAACCTCTAGCTAGCCGACTCACTATAGGGATAATCGCCCTGAGCAAAGACC	3.37 ± 0.0902 log2FC
